Reference: PubChem BioAssay (NCI)
Values joined by “and” are separate entries in the source; they are usually repeats but may differ in a detail not shown here. Equal entries are not always repeated. About 83,000 compounds went through this panel and 20% of them were active in at least one assay; those are over-represented in the sample as a whole.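 Compound tested at a single concentration for 48 hours in 96-well plates; a percent growth value below 10 was scored as active.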 Active and inactive are the calls of the source.

The compounds below were run on MDA-MB-468 breast (assay: NCI-60 one-dose screen, 48 h (100 = growth as untreated, 0 = no growth, -100 = all killed)). Conditions: 10 µM unless noted.
Experimental: Growth inhibition of the MDA-MB-468 human Breast tumor cell line is measured as a screen for anti-cancer activity. Cells are grown in 96 well plates and exposed to the test compound for 48 hours. Compounds are tested at a single concentration, which is 10^-5 M for most compounds. The reported endpoint is percent growth (GI% or GIPRCNT), where numbers from 0 - 100% represent growth inhibition, and numbers from -100% - 0 represent cell death. For example, a value of 40 represents 60% growth inhibition. A value of 0 means no net growth occurred over the course of the experiment. A value of -40 indicates 40% of cells at the beginning of the experiment died by the end of the experiment. A value of -100 means all cells are dead at the end of the experiment.
NCI-60 Human Tumor Cell Lines Screen was performed using the standard one-dose NCI protocol, which is described in more detail at https://dtp.cancer.gov/discovery_development/nci-60/default.htm.
Compounds with GIPRCNT values below 10 were considered active. Activity score was based on GIPRCNT using the following formula: […]
Score is 0 for GIPRCNT values of 100 or above, 50 for GIPRCNT values of 0, and 100 for GIPRCNT values of -100.
`CC(=O)N(C)C1CCc2c(sc(NC(=O)c3ccc(C(C)(C)C)cc3)c2C(N)=O)C1` (stereo not given) was tested, and the growth was 86.6% (inactive). With `Cc1cc2nc3c4ccc(Br)cc4n(CCN(C)C)c3nc2cc1C` the growth was -6.68% (active). In the case of `CN1C(=O)/C(=C\c2c(Cl)cccc2Cl)c2ccccc21`, the growth is reported as 37.7% (inactive). In the case of `O=[N+]([O-])c1ccc(N/N=C/c2cccc3ccccc23)nc1`, the growth is reported as 77.2% (inactive). `CC(=O)Nc1cccc(NC(C)=O)n1` was tested, and the growth was 99.3% (inactive). For `COc1ncnc2[nH]cc(CN3CCN(c4ccc(F)cc4)CC3)c12`, the growth was 108% (inactive). With `CC12CCC3C(=CCc4cc(O)ccc43)C1CCC2=O` (stereo not given) the growth was 96.9% (inactive). In the case of `COC(=O)[C@]1(C)CCC[C@]2(C)[C@H]3C[C@H]4C(C(C)C)=C[C@]3(CC[C@H]21)[C@@H]1C(=O)CC[C@H](OCCC#N)[C@@H]14`, the growth is reported as 70.5% (inactive). In the case of `O=C1NC(=O)C(c2cnc3ccccn23)=C1c1cn2c3c(cc(F)cc13)CN(C(=O)N1CCCCC1)CC2`, the growth is reported as 47.6% (inactive). In the case of `C=CC(=O)Nc1cccc(Oc2nccc(Nc3nnc(C4CC4)s3)n2)c1`, the growth is reported as 102% (inactive). With `COc1cc(Cl)cc(-c2nn(C(=O)NS(=O)(=O)c3ccccc3)cc2-c2ccncc2)c1` the growth was 89% (inactive). In the case of `OCc1cn(-c2ccc(Cl)cc2)nc1-c1ccc(O)cc1`, the growth is reported as 107% (inactive). `C[C@H]1c2cccc(O)c2C(O)=C2C(=O)[C@]3(O)C(O)=C(C(N)=O)C(=O)[C@@H](N(C)C)[C@@H]3[C@@H](O)[C@@H]21` was tested, and the growth was 41.8% (inactive). In the case of `COc1cccc2c1C(=O)c1c(O)c3c(c(O)c1C2=O)C[C@@](O)(C(=O)CO)C[C@@H]3OC1CC(OC(C)=O)C(OC(C)=O)C(C)O1` (stereo not given in full), the growth is reported as -25.8% (active). With `COc1ccc(Cc2cnc(NC(=O)c3sc4ccccc4c3Cl)s2)cc1` the growth was 23.5% (inactive). For `O=C(CN1CCNCC1)N1CCOCC1`, the growth was 117% (inactive). `COc1ccc(C2CC(c3cccc(Nc4ccnc5cc(Cl)ccc45)c3)=NN2c2ccccc2)cc1` (stereo not given) was tested, and the growth was 63.3% (inactive). In the case of `N=C(N)c1ccc(-c2ccc(-c3ccc(F)cc3)s2)nc1`, the growth is reported as 25.1% (inactive). `CC(C)OCCCNCC(=O)Nc1ccc(S(=O)(=O)c2ccc(NC(=O)CNCCCOC(C)C)cc2)cc1` was tested, and the growth was 92.7% (inactive). In the case of `Nc1c(C(=O)c2ccc(F)cc2)sc2nc3c(cc12)CCCC3`, the growth is reported as 59.9% (inactive). For `CCC[CH2][Sn]1([CH2]CCC)[O]C2C(CO)OC(n3ccc(N)nc3=O)C2[O]1` (stereo not given), the growth was -82.9% (active). In the case of `S=C(Nc1ccc(Cl)cc1)Nc1ccc(Cl)cc1` (tested in a mixture with another compound), the growth is reported as -16.6% (active). In the case of `CCN1CC(CCN2CCOCC2)C(C(c2ccccc2)c2ccccc2)C1=O` (stereo not given), the growth is reported as 102% (inactive). `O=C(O)c1ccc2c(c1Cl)C(=O)c1ccccc1C2=O` was tested, and the growth was 88.9% (inactive). With `O=CC(O)C(O)C(O)CO` (stereo not given) the growth was 104% (inactive) and 102% (inactive). With `O=C(CSc1nc2ccc([N+](=O)[O-])cc2[nH]1)Nc1cccc(Cl)c1` the growth was -10.4% (active). `CN1CCN(Cc2ccc(NC(=O)c3cncc(C#Cc4cncc5[nH]ncc45)c3)cc2C(F)(F)F)CC1` was tested, and the growth was 16.6% (inactive). In the case of `CCOC(=O)/C(C#N)=C\c1c[nH]c2ccccc12`, the growth is reported as 97.4% (inactive). `N#Cc1c(-c2ccccc2)cc(-c2c[nH]c3ccccc23)nc1-c1c[nH]c2ccccc12` was tested, and the growth was 93% (inactive). For `C/C(=C(\c1ccc(O)cc1)c1ccc(OCCN2CCCCCC2)cc1)c1ccc(Cl)cc1`, the growth was -88% (active). `ICCC(c1ccccc1)(c1ccccc1)c1ccccc1` was tested, and the growth was 22.6% (inactive). In the case of `C#CCOc1ccc(-c2csc(NC(=O)C=C)n2)cc1NS(=O)(=O)c1cccc2c(N(C)C)cccc12`, the growth is reported as 11.3% (inactive). `COc1ccc(-c2cc(-c3nnc(SC/C(=N\O)c4ccccc4)n3-c3ccccc3)c3ccccc3n2)cc1` was tested, and the growth was 107% (inactive). For `COCCNC(=O)c1ccc(-c2nc3ccc4[nH]ncc4c3c3c2CCCC3)cc1`, the growth was 4.81% (active). For `Cc1ccc2oc(=O)cc(/C(=C3/C=CC=N3)c3ccc[nH]3)c2c1`, the growth was 3.2% (active). For `Cc1ccc2c(c1)=C/C(=C\c1cc(-c3ccccc3)[nH]c1O)C(=O)N=2`, the growth was 8.74% (active). In the case of `Clc1cccc(Cl)c1C1CSc2ccccc2N=C1c1ccccc1` (stereo not given), the growth is reported as 80.3% (inactive). In the case of `O=[N+]([O-])c1ccccc1C(O)Cc1ccc2ccccc2n1` (stereo not given), the growth is reported as 79.7% (inactive). `CO[C@H](C(=O)[C@@H](O)[C@@H](C)O)[C@@H]1Cc2cc3cc(O[C@H]4C[C@@H](O[C@H]5C[C@@H](O)[C@H](O)C(C)O5)[C@H](O)C(C)(O)O4)cc(O)c3c(O)c2C(=O)[C@H]1O[C@H]1C[C@@H](O[C@H]2C[C@@H](O[C@H]3C[C@@H](OC)[C@H](O)C(C)O3)[C@@H](O)C(C)O2)[C@H](O)C(C)O1` (stereo not given in full) was tested, and the growth was 14% (inactive). In the case of `Clc1ccc(Oc2ccc(Nc3ncnc4onc(-c5ccccc5)c34)cc2)c(Cl)c1`, the growth is reported as 95.1% (inactive).
